# Sampled rows, rich in hits. Any-hit rate of the full collection: about 2.4%.
# Pol beta inh: inhibitors of human DNA polymerase beta; Pol beta primer extension/strand displacement, fluorescence kinetic; Potency, µM (series often up to 114 µM), actives largely listed as inhibitors; actives 1.3% (n = 340,000)
#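 Pol beta (10 nM) was preincubated with compound for 15 min at room temperature. The reaction was then started with 50 nM substrate and read immediately and after a further 10 min at room temperature.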
# FEN1 inh: blocks human flap endonuclease 1. Potency, µM (titrated, usually from 114 µM), hits mostly inhibitors. actives 0.35% (n = 390,000). AID 588795. Recombinant FEN1 flap cleavage, fluorescence, 15 min. P39748; note: nearly all actives have a fitted effect of over 65% in size
#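 Recombinant FEN1 (10 nM) was preincubated with pin-transferred compounds for 15 min at room temperature, then flap DNA substrate (50 nM final) was added. Plates were read at 0 and 15 min, and normalized concentration–response data were fitted to a four-parameter Hill equation.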
# WRN helicase inh: blocks human WRN helicase | Potency, µM (highest dose often 114 µM), most hits filed as inhibitors | actives 0.46% (n = 360,000) | Q14191 | WRN helicase unwinding, fluorescent forked duplex, kinetic; note: nearly all actives have a fitted effect of over 55% in size
#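 Screening of the MLSMR collection measured strand separation of a quenched forked DNA duplex (100 nM) by 20 nM WRN with 2 mM ATP, all final. Compounds were preincubated with enzyme 15 min at room temperature.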
# POLK inh: blocks human DNA polymerase kappa activity. purified Pol kappa, fluorescent DNA synthesis assay, 10 min. Potency, µM (top dose mostly 107 µM), hits mostly inhibitors. actives 0.53% (n = 400,000). AID 588579
#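 Kinetic fluorescence screen: compound preincubated 15 min RT with 10 nM enzyme; 50 nM substrate (final) initiates; reads at 0/10 min.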
# POLH inh: inhibitors of human DNA polymerase eta | recombinant Pol eta, fluorescent DNA replication assay | Potency, µM (top dose mostly 114 µM), actives largely listed as inhibitors | actives 1.2% (n = 390,000) | Q9Y253
#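 Fluorescent replication assay: 50 nM final substrate added after a 15 min room-temperature compound preincubation with 10 nM enzyme. Signal taken at 0 min and again at 10 min.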
# POLI inh: blocks human DNA polymerase iota activity | AID 588590 | actives 1% (n = 390,000) | Q9UNA4 | Pol iota fluorescent replication assay, 10 min | Potency, µM (series often up to 115 µM), most hits filed as inhibitors
#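 Pol iota at 10 nM preincubated 15 min with compounds at room temperature; reaction started with fluorescent substrate, 50 nM final. Fluorescence read kinetically at 0 and 10 min; buffer-only wells as negative control.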
# A number is an active result; – = inactive; ? = inconclusive; · = no result shown; [ ] = remark or other dose. Calls come from the whole dose curve; as a rule, active = well fitted curve in the direction sought with a large enough effect; inconclusive = small, poorly fitted or top-dose-only effect, or another doubt; inactive = no such curve, though single readings can be large; an effect the other way counts as inactive or inconclusive.
SMILES,Pol beta inh,FEN1 inh,WRN helicase inh,POLK inh,POLH inh,POLI inh
Cc1ccc(-n2c(CCC(=O)O)ccc2-c2cccs2)cc1Cl,2.5µM,–,·,–,–,?
O=C(N/N=C/C(Br)=C\c1ccccc1)c1ccc2nc[nH]c2c1,13µM,–,–,–,?,?
CCCCOc1ccc(-c2nnc(N)s2)cc1,–,–,–,–,–,–
O=C(Nc1cc(C(=O)N2CCN(c3ccccc3)CC2)ccc1Cl)c1cccs1,·,–,–,–,–,–
COC(=O)c1ccc(C(=O)OC)c(NC(=O)CSc2n[nH]c(N)n2)c1,·,–,–,–,–,–
CNC(=O)c1ccc(-c2ccccc2)s1,–,–,–,–,–,–
COc1ccc(O)c(C2(O)C(=O)c3ccccc3C2=O)c1,–,–,–,–,–,–
O=C(COc1c(Br)cc(Br)c2cccnc12)Nc1ccccc1F,4.47µM,–,–,–,?,–
Cc1c(NS(=O)(=O)c2cccc(C(=O)N3CCCC3)c2)c(=O)n(-c2ccccc2)n1C,·,–,–,–,–,–
O=C(CN1C(=O)CC(c2ccco2)Sc2ccccc21)Nc1ccccc1F (centres undefined),–,–,?,–,?,45µM
O=c1oc(-c2ccc(O)c(O)c2)cc2cccc(O)c12,·,?,?,?,35µM,?
CN(C)CCCNC(=O)c1ccccn1,–,–,–,–,–,–
Cc1cc2ncn(C(=O)c3c(-c4ccccc4)noc3C)c2cc1C,–,–,–,–,–,–
O=C(Nc1nnc(SCc2cccnc2)s1)C1CC(=O)N(c2ccc(F)cc2)C1 (centres undefined),?,–,?,–,?,?
O=C(O)C(O)c1ccco1 (centres undefined),2.2µM,?,50µM,20µM,3.5µM,?
COc1ccc(C2C(C(=O)Nc3cccnc3)=C(C)Nc3nc(-c4ccc(OC)c(OC)c4)nn32)cc1 (centres undefined),?,–,·,–,–,–
CCNc1ccccc1CP(=O)(c1ccccc1)c1ccccc1O (centres undefined),50µM,–,?,–,–,14µM
Cc1cc(=O)[nH]c(SCC(=O)c2ccccc2)c1C#N,–,–,–,–,–,–
COc1ccccc1/C=C/C=C1N=C(/C=C/c2ccc(Cl)cc2)OC/1=O,?,–,–,–,–,–
Cc1[nH]c(=O)c(C#N)c2c1CCCC2,–,–,–,–,–,–
COc1ccc(-n2c(Cc3cccn3C)nnc2SCC(=O)NCc2ccco2)cc1,40µM,–,–[11.6 µM],?,–,?
O=C(Nc1cc(C(F)(F)F)ccc1Cl)C1CCN(c2nnc(-n3cccc3)s2)CC1,4µM,–,–,–,?,?
COC/C=C/C1=CC2=CC(=O)C(C)(OC(=O)c3cnc4ccccc4n3)C(=O)C2=CN1C1CCCCC1 (centres undefined),–,·,·,·,·,·
COc1ccc(C(=O)Nc2nc3c(s2)Cc2cc(OC)ccc2-3)cc1,–,–,–,–,?,?
O=C(NC1CCSC1=O)c1cccc(C(=O)NC2CCSC2=O)c1 (centres undefined),50µM,–,–,–,?,?
SMILES,Pol beta inh,FEN1 inh,WRN helicase inh,POLK inh,POLH inh,POLI inh
COc1cccc(NC(=O)CN(C)C(=O)c2cccc(S(=O)(=O)N3c4ccccc4CC3C)c2)c1 (centres undefined),·,–,–,–,–,–
COc1ccc(S(=O)(=O)N2CCCCC2)cc1NC(=O)CCc1nc2ccccc2c(=O)[nH]1,·,–,–,–,–,–
Cc1ccc2nc(C3CCCCC3)[nH]c2c1,–,–,–,–,–,–
NC(=O)COC(=O)c1c2c(nc3ccccc13)CCCC2,–,–,–,–,–,–
CC(/C=N/NC(=O)c1ccc2nc(C)[nH]c2c1)=C\c1ccccc1,28µM,–,–,–,?,–
CCOC(=O)N1CCN(C(=O)C2CCN(C(=O)c3ccccc3C)CC2)CC1,·,?,20µM,?,32µM,?
COc1c(Cl)cc(C(=O)NN)cc1Cl,–,–,–,–,–,–
COc1ccc(C2NC(=O)NC(C)=C2[N+](=O)[O-])cc1OC (centres undefined),–,–,–,–,–,–
Cc1cc(N)c2cc(NC(=O)Nc3ccc4nc(C)cc(N)c4c3)ccc2n1,·,·,·,6.3µM,·,·
CCOc1cc(/C=C2\C(=O)N(c3nc(-c4ccc(Br)cc4)cs3)N=C2c2ccccc2)ccc1O,10µM,50.1µM,–,79.4µM,10µM,?
CN(Cc1ccsc1)C(=O)Cn1cc(Br)ccc1=O,–,–,–,–,–,22.4µM
Cc1cccc(N=C2NC(=O)S/C2=C\c2ccco2)c1,?,–,–,79.4µM,?,35.5µM
CC(C)OC(=O)/C(C#N)=C/c1ccc(-c2ccc(Cl)c(Cl)c2)o1,–,–,·,–,–,–
O=C(C=Cc1ccco1)c1ccco1,·,–,–,?,–,?
OCCCCCN=c1cc(-c2ccccc2)oc2ccc(Cl)cc12,35µM,?,–,–,–,–
O=C1/C(=C\c2ccc(Br)o2)Cc2ccccc21,39.8µM,–,–,–,?,?
COc1ccccc1N1CCN(S(=O)(=O)c2c(C)sc3ncn(CC(=O)N(C)c4ccc(Cl)cc4)c(=O)c23)CC1,–,–,·,–,–,–
O=c1c2c(nc3c(-c4cccc(Br)c4)c[nH]n13)CCCC2,–,–,–,–,–,–
O=C(O)/C=C/c1ccc(S(=O)(=O)Nc2cccnc2)cc1,–,–,–,–,–,–
O=c1c2cc3c(cc2n(Cc2ccc(Cl)cc2)c(=O)n1Cc1nc(-c2ccccc2)no1)OCO3,–,–,·,?,–,89.1µM
CCOC(=O)c1c(C)[nH]c(C)c1S(=O)(=O)NCC1CCN(Cc2ccccc2OC)CC1,–,–,–,–,–,–
N#CCC(CNc1ncc(C(F)(F)F)cc1Cl)OC(=O)c1cccc([N+](=O)[O-])c1 (centres undefined),–,–,–,–,?,–
O=c1c2c(nc3c(-c4ccc(Cl)cc4)c[nH]n13)CCC2,89µM,–,–,–,–,–
Cc1ccc(NC2=CC(=O)C(=O)c3ccccc32)cc1,?,–,–,–,79.4µM,11.2µM
O=C1C(Cc2ccccc2)Nc2ncnc(N3CCOCC3)c2N1Cc1ccccc1 (centres undefined),·,–,–,–,–,–
COCC(=O)Nc1nnc(C2CCCCC2)s1,–,–,–,–,–,–
O=C(O)c1ccc(N=Cc2c(O)ccc3ccccc23)cc1,–,–,–[11.6 µM],–,–,13µM

# Source: PubChem BioAssay
